Among all 310,000 compounds or so, about 14,000 (4.5%) showed an effect of 50% or more. Effects have a minus sign here. The sample as a whole holds a higher share of strong results than the screen did.
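Note: peak tail current of the secondary pulse compared with the same well before compound.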

Chain of human ether-à-go-go-related gene (hERG) potassium channel (Q12809 whole entry, looked up): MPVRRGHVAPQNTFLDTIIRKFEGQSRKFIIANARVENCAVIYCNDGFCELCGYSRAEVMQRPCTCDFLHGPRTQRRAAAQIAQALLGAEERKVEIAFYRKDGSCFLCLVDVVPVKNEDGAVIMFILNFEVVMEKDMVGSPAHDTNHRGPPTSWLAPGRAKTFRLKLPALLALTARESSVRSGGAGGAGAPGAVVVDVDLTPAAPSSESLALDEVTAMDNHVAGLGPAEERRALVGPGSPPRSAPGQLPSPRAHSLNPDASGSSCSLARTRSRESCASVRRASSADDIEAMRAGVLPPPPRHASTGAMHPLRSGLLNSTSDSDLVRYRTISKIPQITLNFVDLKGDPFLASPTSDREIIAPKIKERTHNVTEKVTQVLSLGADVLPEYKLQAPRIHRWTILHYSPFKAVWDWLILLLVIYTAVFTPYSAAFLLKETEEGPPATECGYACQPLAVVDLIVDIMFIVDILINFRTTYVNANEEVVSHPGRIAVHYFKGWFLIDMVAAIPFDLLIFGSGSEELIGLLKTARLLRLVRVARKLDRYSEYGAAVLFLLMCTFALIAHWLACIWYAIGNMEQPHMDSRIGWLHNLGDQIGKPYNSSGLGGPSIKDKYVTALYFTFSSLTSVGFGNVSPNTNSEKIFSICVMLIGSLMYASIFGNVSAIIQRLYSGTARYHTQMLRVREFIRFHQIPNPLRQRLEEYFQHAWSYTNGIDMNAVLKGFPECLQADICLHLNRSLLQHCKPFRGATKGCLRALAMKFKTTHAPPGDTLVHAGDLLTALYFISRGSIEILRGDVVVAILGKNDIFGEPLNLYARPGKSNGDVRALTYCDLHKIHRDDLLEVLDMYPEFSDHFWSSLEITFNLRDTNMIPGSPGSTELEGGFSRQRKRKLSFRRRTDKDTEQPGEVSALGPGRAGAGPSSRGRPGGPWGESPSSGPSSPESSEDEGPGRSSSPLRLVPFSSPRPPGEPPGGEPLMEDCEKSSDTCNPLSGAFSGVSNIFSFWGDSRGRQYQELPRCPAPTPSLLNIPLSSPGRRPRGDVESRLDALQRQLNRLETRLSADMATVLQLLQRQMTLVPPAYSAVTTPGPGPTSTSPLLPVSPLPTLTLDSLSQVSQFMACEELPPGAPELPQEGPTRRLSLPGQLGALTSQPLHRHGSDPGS

The assay addresses human ether-à-go-go-related gene (hERG) potassium channel (human, UniProt Q12809). Put plainly: primary screen, population patch clamp on CHO cells stably expressing hERG; higher = less effect of the substance.
`O=C(O)c1nccnc1C(=O)Nc1ccc(Oc2c(Cl)cccc2Cl)nc1`: the “hERG current change (%, negative = inhibition) at 10uM” value is reported as -26.1%.
For `CCCCCc1cc(=O)oc2c(C(CCN3CCN(c4ccccc4)CC3)c3ccc4c(c3)OCO4)c(OC)cc(OC)c12` (centres unmarked), the “hERG current change (%, negative = inhibition) at 10uM” value stood at 18.7%.
Consider `CCN1CCN(CCOc2cccc(Cl)c2Cl)CC1.O=C(O)C(=O)O`, for which the “hERG current change (%, negative = inhibition) at 10uM” value worked out at -3.27%.
In the case of `Cc1cccc(N2CCN(CCCNC(=O)C3CCCN(c4ncnc5c4nc4n5CCCCC4)C3)CC2C)c1` (centres unmarked) it was -67.8%.
For the compound `CC(C)=CCN1CCN(Cc2cccc3c2OCO3)CC1CCO` (centres unmarked), the “hERG current change (%, negative = inhibition) at 10uM” value is -12.6%.
In the case of `Cc1cc(O)c(C=Nc2ccc(N3CCOCC3)cc2)c(C)c1Cl`, the “hERG current change (%, negative = inhibition) at 10uM” value was 18.5%.
As for `COC(=O)CNC(=O)c1ccccc1C`, the “hERG current change (%, negative = inhibition) at 10uM” value came out at 11.2%.
Take `Cc1cccn2c(=O)c3cc(C(=O)NC4CCCCC4)n(C)c3nc12`: the “hERG current change (%, negative = inhibition) at 10uM” value was 12.5%.
Turning to `CCC(C)n1c(-c2cc(OC)c(OC)c(OC)c2)nc2nc3ccccc3nc21` (centres unmarked), the “hERG current change (%, negative = inhibition) at 10uM” value is on record as -50.9%.
Turning to `Cc1ccc(OCC(=O)Nc2cc(-c3nn4c(C)nnc4s3)ccc2C)cc1`, the “hERG current change (%, negative = inhibition) at 10uM” value was -24.7%.
Regarding `COC(=O)[C@H](CC(C)C)NC(=O)NCCCc1ccccc1`, the “hERG current change (%, negative = inhibition) at 10uM” value was 1.82%.
Regarding `CC(=O)N1N=C(c2ccc([N+](=O)[O-])cc2)CC1c1ccccc1Cl` (centres unmarked), the “hERG current change (%, negative = inhibition) at 10uM” value is -66%.
Regarding `O=C(Nc1ccccc1N1CCOCC1)C1CCCCN1S(=O)(=O)c1ccccc1` (centres unmarked), the “hERG current change (%, negative = inhibition) at 10uM” value was found to be -20.8%.
Then `CN1CCc2nc3ccc(Cl)cc3c(-c3ccccc3Cl)c2C1.Cl`, with -65.7%; and `Cn1cnnc1SCC(=O)Nc1nc(-c2ccccc2)cs1`, with -4.33%; and `CCN(CC)S(=O)(=O)c1ccc(F)c(C(=O)OC2CC(C)OC2=O)c1` (centres unmarked), with -2.4%.
Take `CCn1cc2nc(SCC(=O)Nc3ccc(OC)cc3OC)n(Cc3ccc(OC)cc3)c(=O)c2n1`: the “hERG current change (%, negative = inhibition) at 10uM” value is given as 1.42%.
Take `Cn1cc(/C=N/NC(=O)c2cccc([N+](=O)[O-])c2)c2ccccc21`: the “hERG current change (%, negative = inhibition) at 10uM” value is on record as 14.8%.
Regarding `COc1ccc(C)cc1N(CC(=O)N1CCOCC1)S(C)(=O)=O`, the “hERG current change (%, negative = inhibition) at 10uM” value was found to be 21.2%.
Regarding `CCCCOc1ccc(C(=O)NCC(=O)NC2CCN(Cc3ccccc3)CC2)cc1`, the “hERG current change (%, negative = inhibition) at 10uM” value is on record as -25.6%.
For `O=C(CSc1nc(-c2ccc(F)cc2)cs1)N1CCN(C(=O)c2ccco2)CC1`, the “hERG current change (%, negative = inhibition) at 10uM” value is on record as -57%.
Regarding `O=C(c1cccc([N+](=O)[O-])c1)N1CCN(Cc2ccccc2)CC1`, the “hERG current change (%, negative = inhibition) at 10uM” value is given as -9.31%.
As to `CC(=O)Nc1ccc(S(=O)(=O)N2CC(=O)NC(=O)C2)cc1`, the “hERG current change (%, negative = inhibition) at 10uM” value is recorded as 29.9%.
As to `CCOc1ccccc1N(CC(=O)NC1CCCC1)C(=O)CNC(=O)c1cccs1`, the “hERG current change (%, negative = inhibition) at 10uM” value is listed as -3.75%.
In the case of `Cc1nn(-c2ccccc2)c2c1C1(C(=O)Nc3ccccc31)N1C(=N2)Sc2ccccc21` (centres unmarked) it was 0.952%.
Regarding `Cc1cc(C(F)(F)F)nc(SCc2ccc(C(=O)O)o2)n1`, the “hERG current change (%, negative = inhibition) at 10uM” value came out at -2.51%.
As to `O=C(Nc1ccc(Cl)cc1C(F)(F)F)C(Sc1cccc[n+]1[O-])c1ccccc1` (centres unmarked), the “hERG current change (%, negative = inhibition) at 10uM” value is -81.3%.
In the case of `O=C(Nc1ccnn1C1CCN(Cc2cccc(OCCO)c2)CC1)C1CCCC1` it was -24.8%.
In the case of `Cc1cc(C)c(S(=O)(=O)N2CCOC2CNC(=O)C(=O)NCCc2ccc(S(N)(=O)=O)cc2)c(C)c1` (centres unmarked) it was -17.8%; in that of `COC(=O)c1c(-c2cccs2)csc1NC(=O)CSc1ncnc2sc(C)c(C)c12`, 0.474%.
In the case of `CCOC(=O)c1cnc2ccc(OCC)cc2c1N1CCN(C)CC1.Cl` it was -47.8%; in that of `COc1ccc2cc(C(C)C(=O)N3CCC(C(N)=O)CC3)ccc2c1` (centres unmarked), 17.1%.
As for `O=C(CNC(=O)c1ccco1)Nc1ccncc1`, the “hERG current change (%, negative = inhibition) at 10uM” value is reported as -5.14%.
In the case of `CC(C)C(=O)Nc1cccc(NC(=O)c2cccc([N+](=O)[O-])c2)c1` it was -30.9%.
For `N#CC(Sc1ccccn1)c1ccc(Cl)cc1` (centres unmarked), the “hERG current change (%, negative = inhibition) at 10uM” value is on record as -18.2%.
Consider `O=S(=O)(c1ccc2c(c1)CCN2)N1CCCC1`, for which the “hERG current change (%, negative = inhibition) at 10uM” value was found to be -1.58%.
For the compound `CCCC(c1nnnn1CCOC)N1CCN(C(=O)c2ccco2)CC1.Cl` (centres unmarked), the “hERG current change (%, negative = inhibition) at 10uM” value was -4.1%.
For `CCN1CCN(c2cc(C)c3cc(NC(=O)c4cccc(OC)c4)ccc3n2)CC1`, the “hERG current change (%, negative = inhibition) at 10uM” value is reported as -50.9%.
Regarding `COc1ccccc1CCN1CCCC(CN(C)C(=O)CCC(=O)N(C)C)C1` (centres unmarked), the “hERG current change (%, negative = inhibition) at 10uM” value stood at 9.14%.
In the case of `Cn1c(C(O)c2ccc3c(c2)OCO3)nc2ccccc21` (centres unmarked), the “hERG current change (%, negative = inhibition) at 10uM” value came to 5.63%.
In the case of `c1ccc(C[C@H]2CNCCN2CCc2cccc3ccccc23)cc1` it was -35.6%; in that of `CCc1nc(N2CCN(S(=O)(=O)c3ccc(Br)cc3)CC2)c2c(C)c(C)sc2n1`, -32%.
In the case of `O=C(c1[nH]ncc1-c1cccc(Br)c1)C1CO1` (centres unmarked), the “hERG current change (%, negative = inhibition) at 10uM” value was 3.39%.
As for `O=C(NC1CC2CCCC(C1)N2S(=O)(=O)c1ccccc1)C1CCCCC1` (centres unmarked), the “hERG current change (%, negative = inhibition) at 10uM” value is on record as -2.61%.
Then `O=C(NC1CCCCC1)C(c1ccc2ncccc2c1)N(Cc1ccccc1)C(=O)c1cccs1` (centres unmarked), with -60.4%; and `COC(=O)C1CCN(C(=O)/C=C/c2ccccc2)CC1`, with 4.21%; and `Cc1ccc(C(=O)N2CCCC(C(=O)Nc3cccc(-c4ccc(F)cc4)c3)C2)cn1` (centres unmarked), with -29.1%.
For `COc1cccc(CNC(=O)CCCn2ncn3c(cc4occc43)c2=O)c1`, the “hERG current change (%, negative = inhibition) at 10uM” value was -42.9%.
In the case of `O=C(CC1C(=O)NCCN1CC1CCCCC1)NCc1ccc(F)cc1` (centres unmarked), the “hERG current change (%, negative = inhibition) at 10uM” value worked out at -20.3%.
For `CCCCCc1cc(=O)oc2c(C(CCN3CCCC(C)C3)c3ccc(N(C)C)cc3)c(OC)cc(OC)c12` (centres unmarked), the “hERG current change (%, negative = inhibition) at 10uM” value was 6.65%.
Regarding `Cc1ccc(C(=O)NCC(=O)OCc2nnc(-c3ccc([N+](=O)[O-])cc3)o2)s1`, the “hERG current change (%, negative = inhibition) at 10uM” value was -67.3%.
Then `Cc1ccn2c(NC3CCCC3)c(-c3ccncc3)nc2c1`, with -10.2%; and `NC(=S)N1CCCc2ccccc21`, with -3.03%.
As to `Fc1ccc(CN2CCN(c3ncnc4scc(-c5ccccc5)c34)CC2)cc1`, the “hERG current change (%, negative = inhibition) at 10uM” value is -39.9%.
In the case of `COc1ccccc1CN1CCCC(N2CCN(c3ccc(F)cc3)CC2)C1` (centres unmarked) it was -56.2%.
With `CN(Cc1nccs1)C(=O)c1ccc(OC2CCN(CCc3ccccc3)CC2)cc1`, the “hERG current change (%, negative = inhibition) at 10uM” value was -58.9%.
In the case of `Cc1ccc(-n2c3c(c(O)c(-c4ccccc4)c2=O)C(=O)CC(C)(C)C3)cc1` it was -55.2%.
In the case of `Cc1noc(C)c1C(=O)N1CCCC(C(=O)c2cccc(C(F)(F)F)c2)C1` (centres unmarked) it was -22.6%; in that of `N/C(=N\OC(=O)/C=C/c1ccccc1)c1ccccc1`, 3.82%; in that of `COc1ccc([C@@H]2[C@H]3C(=O)N(c4cccc(C(F)(F)F)c4)C(=O)[C@H]3ON2C)cc1`, -12.1%.
As to `Cn1c(SCC(=O)Nc2ccccc2F)nnc1-c1cccs1`, the “hERG current change (%, negative = inhibition) at 10uM” value is on record as -24.2%.
For `COc1ccc(N2CC(C(=O)N3CCN(C(=O)c4ccco4)CC3)CC2=O)cc1` (centres unmarked), the “hERG current change (%, negative = inhibition) at 10uM” value is on record as -53.3%.

The values are drawn from article PMC4336329 (PLoS ONE, 2015).
